Assay results published in PubChem BioAssay (Tox21).
A number with no mark means an inactive call. The source made the active and inactive calls. The call rests on the fitted dose curve; in most records, active means well fitted curve in the direction sought with a large enough effect in the repeat runs; inconclusive means weak or mixed curves; inactive means flat fitted curve, though single readings scatter.

Experiment: qHTS assay to test for compound auto fluorescence at 590 nm (red) in HepG2 cells (AID 720674)
Conditions: HepG2 autofluorescence, red 540/590 nm, 1 h; series mostly up to 91.3 µM; fluorescence, relative to Rose Bengal: at the top concentration
Description: U.S. Tox21 Program National Center for Advancing Translational Sciences [NCATS] NIH Chemical Genomics Center [NCGC] U.S. Environmental Protection Agency [EPA] National Institutes of Environmental Health Sciences [NIEHS] National Toxicology Program [NTP] U.S. Food and Drug Administration [FDA] Tox21 Assay Overview: Compound auto fluorescence often interferes with screening of the compound library against various biological targets and signaling pathways. Some of these compounds may have fluorophoric properties. Such properties may interfere with the assay outputs resulting in false positives and/or negatives. To decrease such complications and ensure the compound activities are relevant in terms of biological response, the Tox21 10K compound library was screened for auto fluorescence. From the fluorophores used as reporter signals in our screening assays, the auto fluorescence equivalencies of compounds against three fluorophores have been evaluated: Triamterene, Fluorescein and Rose Bengal sodium for blue, green and red fluorescence, respectively. The fluorescence intensities were measured using Excitation/Emission wavelengths at 405/460nm, 485/535nm and 540/590nm for blue, green and red labels, respectively. This assay includes the red fluorescence data.
Tox21 Assay Protocol Summary: 2,000 HepG2 cells in 5 uL of culture medium (MEM containing 10% FBS) per well were dispensed into black wall/clear bottom 1536-well plates using a Multidrop Combi Dispenser (ThermoFisher Scientific, Waltham, MA). The assay plates were incubated overnight at 37 C to allow cell attachment to the well bottom, followed by the transfer of 23 nL compound or DMSO vehicle by a pintool work station (Kalypsys , San Diego, CA). After the assay plates were incubated for 1 hr at 37 C and 5% CO2, fluorescence intensities in the assay plates were measured by an Envision (PerkinElmer, Shelton, CT) plate reader using three labels for measuring blue, green and red fluorescence at […] 460, 535 and 590 nm respectively.
On the % scale 0 is the no-effect control and ±100 the full control effect.

| Compound | fluorescence, relative to Rose Bengal | outcome |
| --- | --- | --- |
| COC(=O)c1ccccc1CS(=O)(=O)NC(=O)Nc1nc(OC)cc(OC)n1 | -0.0736% |  |
| Clc1cc2c(cc1Cl)Oc1cc(Cl)c(Cl)cc1O2 | -0.0382% [at 0.37 µM] |  |
| ClC(Cl)(Cl)Cl |  | inactive |
| CCC(C(N)=O)N1CCCC1=O (stereo not given) | -0.0127% [at 46 µM] |  |
| CC(C)(C1CCC(O)CC1)C1CCC(O)CC1 (stereo not given) | -0.421% |  |
| Cl/C=C/CCl | -0.221% |  |
| CCC(C)(C#N)N=NC(C)(C#N)CC (stereo not given) | 0.155% |  |
| CCN[C@@H](C)Cc1ccccc1 | -0.108% [at 95.7 µM] |  |
| O=C(O)CBr | -0.304% |  |
| Clc1ccc(C(Cl)(Cl)Cl)cn1 | -0.418% |  |
| ClCCCCl | 0.0083% [at 95.7 µM] |  |
| CN(C)CCN(C)C | 0.089% |  |
| CCN(CC)CCOC(=O)C(O)(c1ccccc1)c1ccccc1 | 0.169% [at 46 µM] |  |
| CN(C)C(=O)Oc1cc(OC(=O)N(C)C)cc(C(O)CNC(C)(C)C)c1 (stereo not given) | 0.42% [at 18.6 µM] |  |
| O=C(Cl)c1ccccc1 | 0.117% [at 95.7 µM] |  |
| Oc1ccc2c3c1O[C@H]1[C@@H](O)C=C[C@H]4[C@@H](C2)NCC[C@@]341 | 0.0168% [at 95.7 µM] |  |
| CCOC(=O)COc1ccc(Cl)cc1Cl | 0.175% |  |
| CCCCCCC1CCOC1=O (stereo not given) | -0.117% |  |
| O=C(Cl)CCl | -0.0373% |  |
| O=C(O)C(Cl)Br (stereo not given) | 0.118% [at 95.7 µM] |  |

| Compound | fluorescence, relative to Rose Bengal | outcome |
| --- | --- | --- |
| CN1C(=O)COc2c(C(=O)NC3CN4CCC3CC4)cc(Cl)cc21 (stereo not given) | 0.588% [at 46 µM] |  |
| CCOP(=S)(OCC)SCCl | -0.0406% |  |
| CC(C)(O)C(Cl)(Cl)Cl | -0.898% [at 46 µM] |  |
| CC[C@H](N)c1ccccc1 | -0.04% |  |
| CC[C@@H](CO)NC(=O)[C@@H]1C=C2c3cccc4c3c(cn4C)C[C@H]2N(C)C1 | 0.769% [at 46 µM] |  |
| CCN(CCO)CCn1c(Cc2ccccc2)nc2c1c(=O)n(C)c(=O)n2C | -0.589% [at 46 µM] |  |
| COc1ccc(CN2CCNCC2)c(OC)c1OC | -0.414% [at 18.6 µM] |  |
| CCN[C@H](C)Cc1cccc(C(F)(F)F)c1 | -0.299% |  |
| COc1cccc([C@@]2(O)CCCC[C@@H]2CN(C)C)c1 | -0.258% [at 46 µM] |  |
| CON(C)C(=O)Nc1ccc(Br)cc1 | 0.0544% |  |
| CCCC(C)(COC(N)=O)COC(N)=O |  | inactive |
| O=C(O)C(Br)(Br)Br | -0.0009% |  |
| Brc1c(Br)c(Br)c(Br)c(Br)c1Br | 0.167% [at 3.72 µM] |  |
| CC(C)(C)C(=O)Cl | 0.0103% [at 95.7 µM] |  |
| BrCc1ccc(Br)cc1 | 0.272% |  |
| ClCC1CO1 (stereo not given) |  | inactive |
| CCOc1cc(OP(=S)(OC)OC)nc(CC)n1 | -0.0198% |  |
| CC[C@H](O)C(C[C@H](C)N(C)C)(c1ccccc1)c1ccccc1 | 0.356% [at 95.7 µM] |  |
| C=C(Cl)CSC(=S)N(CC)CC | -0.175% [at 95.7 µM] |  |
| CN=CNc1ccc(C)cc1C | -0.413% |  |
